Screening results (PubChem BioAssay)
A selection: hits, their analogues and other compounds. The true share with any hit is near 10%.
Luciferase inh: blocks purified firefly luciferase enzyme activity; AID 1347043; purified P. pyralis luciferase, luminescence, biochemical; Potency, µM (top dose mostly 115 µM), most hits filed as inhibitors; 76,000 tested, 2.5% active; further: nearly all actives have a fitted effect of over 65% in size
Target sequence (P08659 whole entry, looked up): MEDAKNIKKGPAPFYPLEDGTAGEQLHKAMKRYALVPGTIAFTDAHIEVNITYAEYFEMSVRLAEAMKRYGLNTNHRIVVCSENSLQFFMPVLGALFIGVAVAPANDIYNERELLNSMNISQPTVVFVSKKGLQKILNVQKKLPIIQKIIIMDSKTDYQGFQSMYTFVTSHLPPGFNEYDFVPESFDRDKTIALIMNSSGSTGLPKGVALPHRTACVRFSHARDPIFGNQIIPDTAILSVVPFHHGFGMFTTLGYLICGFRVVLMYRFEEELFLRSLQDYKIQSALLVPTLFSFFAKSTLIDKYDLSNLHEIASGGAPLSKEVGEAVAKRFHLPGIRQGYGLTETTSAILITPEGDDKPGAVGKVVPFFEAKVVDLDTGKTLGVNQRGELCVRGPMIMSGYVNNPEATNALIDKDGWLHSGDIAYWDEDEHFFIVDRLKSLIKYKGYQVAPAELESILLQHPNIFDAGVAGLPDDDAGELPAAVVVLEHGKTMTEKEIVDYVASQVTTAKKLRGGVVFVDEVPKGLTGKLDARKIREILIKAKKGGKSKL
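Purified P. pyralis luciferase (10nM final) in 50mM Tris acetate pH 7.5, 10mM Mg acetate, 0.01% Tween-20, 0.05% BSA with 10uM D-luciferin and 10uM ATP. Compounds titrated qHTS. Luminescence imaged on CCD.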
GPT2 inhibitor: inhibitors of human GPT2 alanine aminotransferase | Recombinant GPT2, coupled pyruvate oxidase/HRP Amplex Red fluorescence | Potency, µM (titrated, usually from 57.7 µM), actives largely listed as inhibitors | 100,000 tested, 0.25% active | AID 1671188; further: nearly all actives have a fitted effect of over 60% in size
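Fluorescence of coupled pyruvate oxidase/HRP/Amplex Red system (50uM Amplex, 30 min, dark) reports pyruvate formed by GPT2. Enzyme reaction: 10ng/uL GPT2, 2mM L-alanine, 250uM a-KG, 30 min room temperature, pH 7.5; 50uM AOA control.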
HEK cytotox: cytotoxic compounds in HEK 293 cells | Potency, µM (titrated, usually from 115 µM), actives largely listed as inhibitors | 94,000 tested, 6.6% active | HEK 293 viability, ATP luminescence (CellTiter-Glo), 48-72 h; further: nearly all actives have a fitted effect of over 60% in size
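Viability of HEK 293 cells, plated at 250 cells/well, was judged by cellular ATP after compound treatment for 48 or 72 hr. Luminescence was imaged 10 min after CellTiter-Glo addition at room temperature.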
3T3 cytotox: kills NIH 3T3 cells; NIH 3T3 viability, CellTiter-Glo ATP luminescence, 48-72 h; Potency, µM (titrated, usually from 96.7 µM), most hits filed as inhibitors; 94,000 tested, 4.3% active; AID 1345082; further: nearly all actives have a fitted effect of over 55% in size
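Mouse fibroblast NIH 3T3 cells, 400 per well, received compound via pintool and were incubated for 48 or 72 hr prior to CellTiter-Glo ATP luminescence measurement.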
hNpr1 antagonist: human Npr1 receptor antagonism; Potency, µM (top dose mostly 46.3 µM), actives largely listed as inhibitors; 76,000 tested, 1.6% active; HEK293 hNpr1 GloSensor cGMP, ANP-stimulated luminescence; calls by dose curve; further: nearly all actives have a fitted effect of over 60% in size
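Compound pre-incubated 30 min at room temperature on GloSensor-loaded HEK293 cells stably carrying hNpr1 and the pGS-40F cGMP biosensor. Stimulation uses hNppA at 0.1 nM final; luminescence is taken at baseline and 20 min post-agonist.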
Large screens that a line does not name were inactive. Unless noted, the call rests on the fitted dose curve; in most records, active means well fitted curve in the direction sought with a large enough effect; inconclusive means small, poorly fitted or top-dose-only effect, or another doubt; inactive means no such curve, though single readings can be large; an effect the other way counts as inactive or inconclusive.

CN(c1ccccc1)c1cc(=O)c2ccnc(Nc3cccnc3)c2o1	GPT2 inhibitor inconclusive, HEK cytotox inconclusive, 3T3 cytotox 10µM, hNpr1 antagonist inconclusive
CCOCc1nc(C2CCCN(C(=O)NCc3ccc(F)cc3)C2)no1 (configuration not stated)	hNpr1 antagonist inconclusive
C[S+](=O)([O-])N1CCC(Cn2ccc3c(N4CCOCC4)nc(-c4ccccc4F)cc32)CC1	HEK cytotox inconclusive
COc1ccccc1-n1c(=O)c(C(=O)Nc2cccc(Cl)c2)nc2cccnc21	none (no result: Luciferase inh, hNpr1 antagonist)
O=C(CNC(=O)c1ccc(-c2cnc3ccccc3c2)cc1)NCC(F)F	HEK cytotox inconclusive (no result: Luciferase inh, GPT2 inhibitor, hNpr1 antagonist)
Oc1ccccc1-c1cc(C2=CCOCC2)c2cncn2c1	HEK cytotox 100µM, 3T3 cytotox 63µM
O=C(N[C@H]1CCN2C(=O)c3cc(-c4cccc(C(F)(F)F)c4)ccc3NC(=O)[C@@H]2C1)c1ccncc1	HEK cytotox 40µM, 3T3 cytotox inconclusive
Cn1cnc2cc(-c3cccc(N4CCOCC4)c3)cc(C(=O)NCc3cccnc3)c21	3T3 cytotox inconclusive
COc1ncccc1-c1ncc2c(n1)OCCN(c1cccc(C(F)(F)F)c1)C2=O	3T3 cytotox 25µM
O=C(NC1CCCCC1)N1CCC(N2C(=O)C3(CCCCC3)C2c2ccncc2)CC1 (configuration not stated)	none
CN1C(=O)C2(CCN(C(=O)c3cccc(Br)c3)C2)c2ccccc21 (configuration not stated)	HEK cytotox 35µM, 3T3 cytotox inconclusive
CCc1nc2cc(N3CCC(C(=O)NCc4cccc(F)c4)CC3)cnc2nc1CC	HEK cytotox inconclusive
CCCN(C)c1nccnc1OC1CCN(C(=O)C2CCC2)C1 (configuration not stated)	Luciferase inh inconclusive, HEK cytotox inconclusive, 3T3 cytotox inconclusive
CCOc1ccccc1NC(=O)N1CCC(N2C(=O)C3(CCCC3)C2c2ccccc2)CC1 (configuration not stated)	HEK cytotox inconclusive, 3T3 cytotox inconclusive
Cc1ccccc1-c1ncc2c(n1)OCCN(c1ccccc1)C2=O	Luciferase inh 20µM, HEK cytotox inconclusive
CC(C)(C)CN1CCOC[C@H]1c1ncc(-c2ccc(Cl)s2)[nH]1	HEK cytotox 79µM, 3T3 cytotox inconclusive
O=C(CCC1CCCN(Cc2ccc(-c3ccccc3)cc2)C1)N1CCOCC1 (configuration not stated)	HEK cytotox inconclusive, 3T3 cytotox inconclusive
CC(=O)NC1(C)CCN(Cc2ccc(-c3ccc([S+](C)(=O)[O-])cc3)cc2)C1 (configuration not stated)	HEK cytotox inconclusive
O=C(NCC1Cn2cccc2CN1Cc1ccccc1)c1ccc2cc[nH]c2c1 (configuration not stated)	HEK cytotox 79.4µM, 3T3 cytotox inconclusive
O=C(CNC(=O)c1ccc(-c2cnc3ccccc3c2)cc1)NC1CCCC1	HEK cytotox inconclusive, 3T3 cytotox inconclusive (no result: Luciferase inh, hNpr1 antagonist)
Cn1c2c(c3cc(F)ccc31)CN(C(=O)Nc1cccc(F)c1)CC2	Luciferase inh inconclusive, HEK cytotox 45µM, 3T3 cytotox 22µM
COc1ncccc1CNC[C@H]1Cn2c(-c3ccc(Cl)cc3)cnc2CO1	HEK cytotox inconclusive, 3T3 cytotox 89µM
O=C(Cc1ccccc1Cl)N1CCN(C(=O)c2nnn3c2COC(c2ccc(F)cc2)C3)CC1 (configuration not stated)	none
CCCC1CN(Cc2cccc(F)c2)C(=O)c2ccc(C)nc2O1 (configuration not stated)	HEK cytotox 50.1µM, 3T3 cytotox inconclusive (no result: Luciferase inh, GPT2 inhibitor, hNpr1 antagonist)
CN1c2cc(C(=O)Nc3ccc(OC(F)(F)F)cc3)ccc2C(=O)N2CCCC21 (configuration not stated)	Luciferase inh 40µM
COc1cccc(CNC(=O)C2CCCN2Cc2ccc(-c3cccc(OC)c3)cc2)c1 (configuration not stated)	HEK cytotox inconclusive, 3T3 cytotox 35.5µM (no result: Luciferase inh, hNpr1 antagonist)
COc1cccc(CNC(=O)[C@@H]2C[C@@H](O)CN2C2CCN(C(=O)Cc3cccc(OC)c3)CC2)c1	none
O=C(c1ccccc1Cl)N1CCN(c2nccc(Nc3ccccc3F)n2)CC1	HEK cytotox inconclusive, 3T3 cytotox inconclusive (no result: Luciferase inh, hNpr1 antagonist)
